Results from PubChem BioAssay AID504602 (National Center for Advancing Translational Sciences (NCATS), 2011).
Records with an inconclusive call do not appear. Calls of active or inactive are those of the source. Calls come from the whole dose curve; as a rule, active = well fitted curve in the direction sought with a large enough effect; inconclusive = small, poorly fitted or top-dose-only effect, or effect the other way, or another doubt; inactive = no such curve, though single readings can be large or run the other way.

Assay: Quantitative high throughput screen to test cell viability of anti-malarial compounds targeting the delayed death phenotype
Details: HepG2 viability, CellTiter-Glo luminescence, 48 h; series mostly up to 46.1 µM; activity change, negative = cytotoxicity: at the top concentration
Description: The biochemical processes that make this organelle essential for erythrocytic stage parasites are not well understood. However, antibiotics, such as azithromycin and tetracycline, which target the apicoplast translational machinery, have a potent antimalarial effect. […] We have developed a cell-based assay that measures parasite growth based on the expression of an integrated copy of a firefly luciferase reporter. To detect small molecules that cause this 'delayed death' phenotype, erythrocytes infected with the luciferase-expressing parasites were incubated with compounds for either one or two generations, corresponding to 48 and 96 hours, respectively. Compounds that inhibit parasite growth in the second generation, but not the first, should be enriched in antimalarials that target the apicoplast. Growth inhibition is detected by a decrease in luciferase activity. The goal of this counterscreen is to measure the cytoxoxicity (against HepG2 cell line) of a set of anti-malarial compounds that target the delayed death pheonotype as identified by the qHTS assay that inhibit the development of the apicoplast in the malarial parasite Plasmodium falciparum. NIH Molecular Libraries Probe Production Network [MLPCN] NIH Chemical Genomics Center [NCGC] MLPCN Grant: R21 NS059500 Assay Provider: David Fidock and Eric Ekland, Columbia University
Cells were plated at a density of 2000 cells/well/5uL in 1536 well white tissue culture plate with culture medium. Triplicate plates were prepared. Plates were incubated at 37C, 5% CO2 for 5 hours and then 23nL of compounds and positive control were transferred to the assay plates. Tetraoctylammonium bromide was added as a positive control. Plates were then incubated at 37C, 5% CO2 for 48 hours. 5 uL of CellTitler-Glo buffer was added to each well and then incubated for 30 min at room temperature. Luminescence was measured using ViewLux (1 second, slow, 2X).

Row | Compound | activity change, negative = cytotoxicity | Potency
1 | C[C@@H]1CN([C@@H](C)CN=[N+]=[N-])C(=O)c2cc(NC(=O)Nc3ccccc3)ccc2O[C@@H](C)CCCCO[C@H]1CN(C)S(=O)(=O)c1ccc(F)cc1 | -2.67% (inactive) | –
2 | C[C@@H]1CN([C@@H](C)CO)C(=O)c2cc(NC(=O)Nc3ccccc3)ccc2O[C@@H](C)CCCCO[C@H]1CN(C)S(=O)(=O)c1ccccc1F | 7.68% (inactive) | –
3 | C[C@@H]1CN([C@@H](C)CO)C(=O)c2cc(NC(=O)Nc3ccccc3)ccc2O[C@@H](C)C/C=C\CO[C@H]1CN(C)S(=O)(=O)c1ccc(F)cc1 | 25.5% (inactive) | –
4 | C[C@@H]1CN([C@@H](C)COC(=O)C(C)(C)C)C(=O)c2cc(NC(=O)Nc3ccccc3)ccc2O[C@@H](C)CCCCO[C@H]1CN(C)S(=O)(=O)c1ccc(F)cc1 | 19.5% (inactive) | –
5 | C[C@@H]1CN(CCO)C(=O)c2cc(NC(=O)Nc3ccccc3)ccc2O[C@@H](C)CCCCO[C@H]1CN(C)S(=O)(=O)c1ccc(F)cc1 | -1.25% (inactive) | –
6 | C[C@@H]1CN(C)C(=O)c2cc(NC(=O)Nc3ccccc3)ccc2O[C@@H](C)CCCCO[C@@H]1CN(C)S(=O)(=O)c1ccc(F)cc1 | 16.5% (inactive) | –
7 | CC(C)NC(=O)Nc1ccc2c(c1)C(=O)N([C@@H](C)CO)C[C@@H](C)[C@H](CN(C)S(=O)(=O)c1ccc(F)cc1)OCCCC[C@H](C)O2 | 16.9% (inactive) | –
8 | C[C@@H]1CN([C@@H](C)CO[Si](C)(C)C(C)(C)C)C(=O)c2cc(NC(=O)Nc3ccccc3)ccc2O[C@@H](C)CCCCO[C@H]1CN(C)S(=O)(=O)c1ccc(F)cc1 | -14.3% (inactive) | –
9 | C[C@@H]1CN([C@@H](C)CO)C(=O)c2cc(N)ccc2O[C@@H](C)CCCCO[C@H]1CN(C)S(=O)(=O)c1ccc(F)cc1 | 8.01% (inactive) | –
10 | C=CCOC(=O)N(C)C[C@@H]1OCCCC[C@H](C)Oc2ccc(NC(=O)Nc3ccccc3)cc2C(=O)N([C@H](C)COC(=O)c2ccccc2)C[C@H]1C | 19.1% (inactive) | –
11 | C[C@@H]1CN([C@@H](C)CO)C(=O)c2cc(NC(=O)Nc3ccccc3)ccc2O[C@@H](C)CCCCO[C@H]1CN(C)S(=O)(=O)c1cccc(F)c1 | 4.87% (inactive) | –
12 | C[C@@H]1CN([C@@H](C)COC(C)(C)C)C(=O)c2cc(NC(=O)Nc3ccccc3)ccc2O[C@@H](C)CCCCO[C@H]1CN(C)S(=O)(=O)c1ccc(F)cc1 | 4.18% (inactive) | –
13 | C[C@@H]1CN([C@@H](C)COC(=O)c2ccccc2)C(=O)c2cc(NC(=O)Nc3ccccc3)ccc2O[C@@H](C)CCCCO[C@H]1CN(C)S(=O)(=O)c1ccc(F)cc1 | 3.02% (inactive) | –
14 | C[C@@H]1CN([C@@H](C)CO)C(=O)c2cc(NC(=O)Nc3ccccc3)ccc2O[C@@H](C)CCCCO[C@H]1CN(C)C(=O)OC(C)(C)C | -7.33% (inactive) | –
15 | C=CCOC(=O)N(C)C[C@@H]1OCCCC[C@H](C)Oc2ccc(NC(=O)Nc3ccccc3)cc2C(=O)N([C@@H](C)CO)C[C@H]1C | -17.9% (inactive) | –
16 | C=CCOC(=O)N(C)C[C@H]1OCCCC[C@H](C)Oc2ccc(NC(=O)Nc3ccccc3)cc2C(=O)N([C@@H](C)CO[Si](C)(C)C(C)(C)C)C[C@H]1C | -5.42% (inactive) | –
17 | COCCOC(=O)N(C)C[C@@H]1OCCCC[C@H](C)Oc2ccc(NC(=O)Nc3ccccc3)cc2C(=O)N([C@@H](C)CO)C[C@H]1C | 6.18% (inactive) | –
18 | Cc1noc(C)c1NC(=O)Nc1ccc2c(c1)C(=O)N(C(C)C)C[C@@H](C)[C@H](CN(C)S(=O)(=O)c1ccc(F)cc1)OCCCC[C@H](C)O2 | 9.18% (inactive) | –
19 | C[C@@H]1CN([C@@H](C)CO)C(=O)c2cc(NC(=O)Nc3ccccc3)ccc2O[C@@H](C)CCCCO[C@H]1CN(C)S(=O)(=O)c1ccc(C(F)(F)F)cc1 | -7.97% (inactive) | –
20 | C[C@@H]1CN(CCO[Si](C)(C)C(C)(C)C)C(=O)c2cc(NC(=O)Nc3ccccc3)ccc2O[C@@H](C)CCCCO[C@H]1CN(C)S(=O)(=O)c1ccc(F)cc1 | -5.91% (inactive) | –
21 | C[C@@H]1CN([C@@H](C)CO)C(=O)c2cc(NC(=O)Nc3ccccc3)ccc2O[C@@H](C)C/C=C/CO[C@H]1CN(C)S(=O)(=O)c1ccc(F)cc1 | 4.49% (inactive) | –
22 | COCOC[C@H](C)N1C[C@@H](C)[C@H](CN(C)S(=O)(=O)c2ccc(F)cc2)OCCCC[C@H](C)Oc2ccc(NC(=O)Nc3ccccc3)cc2C1=O | – | 7.91 µM (active)
23 | COc1ccc(COC[C@H](C)N2C[C@@H](C)[C@H](CN(C)S(=O)(=O)c3ccc(F)cc3)OCCCC[C@H](C)Oc3ccc(NC(=O)Nc4ccccc4)cc3C2=O)cc1 | -15% (inactive) | –
24 | Cc1noc(C)c1NC(=O)Nc1ccc2c(c1)C(=O)N([C@@H](C)CO)C[C@@H](C)[C@H](CN(C)S(=O)(=O)c1ccc(F)cc1)OCCCC[C@H](C)O2 | 12.1% (inactive) | –
25 | C[C@@H]1CN([C@H](C)CO[Si](C)(C)C(C)(C)C)C(=O)c2cc(NC(=O)Nc3ccccc3)ccc2O[C@@H](C)CCCCO[C@H]1CN(C)S(=O)(=O)c1ccc(F)cc1 | -18% (inactive) | –
26 | C[C@@H]1CN([C@@H](C)CO)C(=O)c2cc(NC(=O)Nc3ccccc3)ccc2O[C@@H](C)CCCCO[C@H]1CN(C)S(=O)(=O)c1cccnc1 | 4.77% (inactive) | –
27 | C[C@@H]1CN([C@@H](C)CO)C(=O)c2cc(Nc3nc4ccccc4o3)ccc2O[C@@H](C)CCCCO[C@H]1CN(C)S(=O)(=O)c1ccc(F)cc1 | 11.4% (inactive) | –
28 | COc1ccc(COCCN2C[C@@H](C)[C@H](CN(C)S(=O)(=O)c3ccc(F)cc3)OCCCC[C@H](C)Oc3ccc(NC(=O)Nc4ccccc4)cc3C2=O)cc1 | -2.11% (inactive) | –
29 | C[C@@H]1CN([C@@H](C)COC(=O)c2ccccc2)C(=O)c2cc(NC(=O)Nc3ccccc3)ccc2O[C@@H](C)CCCCO[C@H]1CN(C)C(=O)OC(C)(C)C | -7.44% (inactive) | –
30 | C[C@@H]1CN([C@@H](C)CO)C(=O)c2cc(NC(=O)Nc3ccccc3)ccc2O[C@@H](C)CCCCO[C@H]1CN(C)Cc1ccc(C(F)(F)F)cc1 | 16.6% (inactive) | –
